# Records with an inconclusive call do not appear. Where a call stands in place of a potency, no number is given. A number with no mark means an inactive call. Calls of active or inactive are those of the source. Calls come from the whole dose curve; as a rule, active = well fitted cell-killing curve with a large enough effect; inconclusive = small, poorly fitted or top-dose-only effect, or effect the other way; inactive = no such curve, though single readings can be large or run the other way.
# Key:
# [1] = Quantitative High-Throughput drug screen in 47 multiple myeloma cell lines against the NCATS MIPE library collection: MM1R_ATCC cell viability assay (AID 1918981); note: nearly all actives have a fitted effect of over 35% in size
# How it was run: (§1)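 Inhibition of viability over 48 h was scored by ATP content (CellTiter-Glo) in 500-cell wells. Zero and full viability were defined by media-only and DMSO-only wells.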
# [2] = Quantitative High-Throughput drug screen in 47 multiple myeloma cell lines against the NCATS MIPE library collection: KMS28PE_JCRB cell viability assay (AID 1918983); note: nearly all actives have a fitted effect of over 35% in size
# How it was run: as §1
# [3] = Quantitative High-Throughput drug screen in 47 multiple myeloma cell lines against the NCATS MIPE library collection: L363_DSMZ cell viability assay (AID 1918984); details: L363 myeloma viability, CellTiter-Glo ATP luminescence, 48 h; viability (% of control): at 45.8 µM (top of the series); note: nearly all actives have a fitted effect of over 40% in size
# How it was run: as §1
# [4] = Quantitative High-Throughput drug screen in 47 multiple myeloma cell lines against the NCATS MIPE library collection: OCIMY5_PLB cell viability assay (AID 1918988); note: nearly all actives have a fitted effect of over 65% in size
# How it was run: as §1
# [5] = Quantitative High-Throughput drug screen in 47 multiple myeloma cell lines against the NCATS MIPE library collection: OPM1_PLB cell viability assay (AID 1918989); note: nearly all actives have a fitted effect of over 40% in size
# How it was run: as §1
# [6] = Quantitative High-Throughput drug screen in 47 multiple myeloma cell lines against the NCATS MIPE library collection: U266_ATCC cell viability assay (AID 1919864); note: nearly all actives have a fitted effect of over 35% in size
# How it was run: as §1
# [7] = Quantitative High-Throughput drug screen in 47 multiple myeloma cell lines against the NCATS MIPE library collection: XG6_PLB cell viability assay (AID 1919865); note: nearly all actives have a fitted effect of over 40% in size
# How it was run: as §1
# [8] = Quantitative High-Throughput drug screen in 47 multiple myeloma cell lines against the NCATS MIPE library collection: XG1_PLB cell viability assay (AID 1919866); note: nearly all actives have a fitted effect of over 35% in size
# How it was run: as §1
# [9] = Quantitative High-Throughput drug screen in 47 multiple myeloma cell lines against the NCATS MIPE library collection: VP6_DJ cell viability assay (AID 1919867); note: nearly all actives have a fitted effect of over 40% in size
# How it was run: as §1
# [10] = Quantitative High-Throughput drug screen in 47 multiple myeloma cell lines against the NCATS MIPE library collection: UTMC2_PLB cell viability assay (AID 1919868); details: CellTiter-Glo ATP luminescence, 48 h; viability (% of DMSO control): at 45.8 µM (top of the series); note: nearly all actives have a fitted effect of over 55% in size
# How it was run: as §1
# [11] = Quantitative High-Throughput drug screen in 47 multiple myeloma cell lines against the NCATS MIPE library collection: PE2_PLB cell viability assay (AID 1919869); note: nearly all actives have a fitted effect of over 35% in size
# How it was run: as §1
# [12] = Quantitative High-Throughput drug screen in 47 multiple myeloma cell lines against the NCATS MIPE library collection: PCM6_Riken cell viability assay (AID 1919870); note: nearly all actives have a fitted effect of over 30% in size
# How it was run: as §1
# [13] = Quantitative High-Throughput drug screen in 47 multiple myeloma cell lines against the NCATS MIPE library collection: RPMI8226_ATCC cell viability assay (AID 1919871); note: nearly all actives have a fitted effect of over 30% in size
# How it was run: as §1
# [14] = Quantitative High-Throughput drug screen in 47 multiple myeloma cell lines against the NCATS MIPE library collection: KMS11_JCRBsus cell viability assay (AID 1919873); note: nearly all actives have a fitted effect of over 50% in size
# How it was run: as §1
# [15] = Quantitative High-Throughput drug screen in 47 multiple myeloma cell lines against the NCATS MIPE library collection: KMS28BM_JCRB cell viability assay (AID 1919874); note: nearly all actives have a fitted effect of over 35% in size
# How it was run: as §1
# [16] = Quantitative High-Throughput drug screen in 47 multiple myeloma cell lines against the NCATS MIPE library collection: OPM2_DSMZ cell viability assay (AID 1919872); note: nearly all actives have a fitted effect of over 30% in size
# How it was run: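 We plated 500 myeloma cells per well, pinned in MIPE 4.0 compounds, and incubated for 48 hours at 37C. ATP was then quantified with CellTiter-Glo, with DMSO and media-only wells defining 100% and 0%.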
# [17] = Quantitative High-Throughput drug screen in 47 multiple myeloma cell lines against the NCATS MIPE library collection: OCIMY7_PLB cell viability assay (AID 1918987); details: OCI-MY7 myeloma viability, CellTiter-Glo ATP, 48 h; viability (% of DMSO): at 45.8 µM (top of the series); note: nearly all actives have a fitted effect of over 65% in size
# How it was run: as §1
# [18] = Quantitative High-Throughput drug screen in 47 multiple myeloma cell lines against the NCATS MIPE library collection: KMS34_JCRB cell viability assay (AID 1918985); note: nearly all actives have a fitted effect of over 40% in size
# How it was run: as §1
# [19] = Quantitative High-Throughput drug screen in 47 multiple myeloma cell lines against the NCATS MIPE library collection: SKMM1_PLB cell viability assay (AID 1919863); details: SKMM1 myeloma viability, CellTiter-Glo ATP, 48 h; viability: active compounds read low; note: nearly all actives have a fitted effect of over 35% in size
# How it was run: as §1
# Potency is the fitted concentration of half-maximal effect.
compound,measurement,setting,value
Cn1c(=O)c(-c2c(Cl)cccc2Cl)cc2cnc(Nc3cccc(C(=O)O)c3)nc21,Potency,[1],9.35 µM (active)
same,Potency,[2],5.26 µM (active)
same,Potency,[3],0.59 µM (active)
same,Potency,[4],13.2 µM (active)
same,Potency,[5],inactive
same,Potency,[6],inactive
same,Potency,[7],0.187 µM (active)
same,Potency,[8],0.296 µM (active)
same,Potency,[9],0.235 µM (active)
same,viability (% of DMSO control),[10],127% (active)
same,Potency,[11],inactive
same,Potency,[12],0.0469 µM (active)
same,Potency,[13],inactive
same,Potency,[14],inactive
same,Potency,[15],inactive
O=C1NC(=O)C(c2cnc3ccccn23)=C1c1cn2c3c(cccc13)CN(C(=O)N1CCOCC1)CC2,Potency,[1],3.32 µM (active)
same,Potency,[2],inactive
same,Potency,[3],0.0093 µM (active)
same,Potency,[4],0.372 µM (active)
same,Potency,[5],10.5 µM (active)
same,Potency,[6],inactive
same,Potency,[7],1.87 µM (active)
same,Potency,[9],5.26 µM (active)
same,Potency,[10],0.001 µM (active)
same,Potency,[12],7.43 µM (active)
same,Potency,[16],0.0047 µM (active)
same,Potency,[14],0.0935 µM (active)
same,Potency,[15],inactive
c1ccc(CNc2nc(N3CCOc4ccccc43)nc3c2CCCC3)cc1,Potency,[1],inactive
same,Potency,[2],inactive
same,Potency,[3],inactive
same,Potency,[5],inactive
same,Potency,[6],inactive
same,Potency,[8],inactive
same,Potency,[12],inactive
same,Potency,[15],inactive
Nc1ccn([C@@H]2O[C@H](CO)[C@@H](O)[C@H]2O)c(=O)n1,Potency,[1],0.0526 µM (active)
same,Potency,[2],inactive
same,Potency,[3],inactive
same,Potency,[4],inactive
same,Potency,[5],inactive
same,Potency,[8],inactive
same,Potency,[10],0.001 µM (active)
same,Potency,[11],inactive
same,Potency,[12],inactive
same,Potency,[13],inactive
same,Potency,[16],inactive
same,Potency,[14],inactive
same,Potency,[15],inactive
N#CC(c1ccc(Cl)cc1)c1c(Cl)cc(-n2ncc(=O)[nH]c2=O)cc1Cl (stereo not given),Potency,[1],2.64 µM (active)
same,Potency,[2],inactive
same,Potency,[3],16.6 µM (active)
same,Potency,[17],4.69 µM (active)
same,Potency,[5],5.9 µM (active)
same,Potency,[7],14.8 µM (active)
same,Potency,[8],18.7 µM (active)
same,Potency,[9],20.9 µM (active)
same,Potency,[11],18.7 µM (active)
same,Potency,[12],23.5 µM (active)
same,Potency,[16],inactive
C=CCc1cccc(C=NNC(=O)CN2CCN(Cc3ccccc3)CC2)c1O,Potency,[1],10.5 µM (active)
same,Potency,[2],20.9 µM (active)
same,Potency,[3],6.62 µM (active)
same,Potency,[18],4.69 µM (active)
same,Potency,[4],7.43 µM (active)
same,Potency,[5],20.9 µM (active)
same,Potency,[6],8.33 µM (active)
same,Potency,[7],9.35 µM (active)
same,Potency,[8],10.5 µM (active)
same,Potency,[9],7.43 µM (active)
same,Potency,[10],20.9 µM (active)
same,Potency,[11],20.9 µM (active)
same,Potency,[12],26.4 µM (active)
same,Potency,[16],16.6 µM (active)
same,Potency,[14],8.33 µM (active)
same,Potency,[15],7.43 µM (active)
NCC1CCC(C(=O)O)CC1 (stereo not given),Potency,[1],inactive
same,Potency,[2],inactive
same,Potency,[3],inactive
same,Potency,[18],inactive
same,Potency,[5],inactive
same,Potency,[6],5.9 µM (active)
same,Potency,[7],inactive
same,Potency,[11],inactive
same,Potency,[12],inactive
same,Potency,[13],inactive
same,Potency,[16],inactive
same,Potency,[14],inactive
same,Potency,[15],inactive
COc1cc2nccc(Oc3ccc(NC(=O)Nc4ccc(F)cc4F)c(F)c3)c2cc1OC,Potency,[1],2.96 µM (active)
same,Potency,[2],6.62 µM (active)
same,Potency,[3],inactive
same,Potency,[4],1.87 µM (active)
same,Potency,[6],11.8 µM (active)
same,Potency,[7],inactive
same,Potency,[8],inactive
same,Potency,[10],inactive
same,Potency,[12],inactive
same,Potency,[16],4.69 µM (active)
same,Potency,[14],2.09 µM (active)
Cc1nc(C(=O)NCC(=O)O)c(O)c2ccc(Oc3ccccc3)cc12,Potency,[1],inactive
same,Potency,[2],inactive
same,Potency,[3],inactive
same,Potency,[17],inactive
same,Potency,[4],inactive
same,Potency,[10],inactive
same,Potency,[11],inactive
same,Potency,[13],inactive
same,Potency,[16],inactive
same,Potency,[14],inactive
CN1CCN(c2cccc(Nc3nc4c(-c5ccc(S(C)(=O)=O)cc5)cccn4n3)c2)CC1,Potency,[1],16.6 µM (active)
same,Potency,[2],16.6 µM (active)
same,Potency,[3],3.32 µM (active)
same,Potency,[17],0.743 µM (active)
same,Potency,[4],4.69 µM (active)
same,Potency,[19],18.7 µM (active)
same,Potency,[6],3.32 µM (active)
same,Potency,[7],0.833 µM (active)
same,Potency,[8],0.372 µM (active)
same,Potency,[9],0.743 µM (active)
same,Potency,[11],1.05 µM (active)
same,Potency,[12],7.43 µM (active)
same,Potency,[13],9.35 µM (active)
same,Potency,[15],0.743 µM (active)
CN1CC(=O)N2C(Cc3c([nH]c4ccccc34)[C@H]2c2ccc3c(c2)OCO3)C1=O (stereo not given in full),Potency,[1],inactive
same,Potency,[2],inactive
same,Potency,[3],inactive
same,Potency,[5],inactive
same,viability,[19],129%
same,Potency,[6],inactive
same,Potency,[8],inactive
same,Potency,[9],inactive
same,Potency,[11],inactive
same,Potency,[16],inactive
same,Potency,[14],inactive
same,Potency,[15],inactive
O=C(O)c1nc(=O)[nH]c(=O)[nH]1,Potency,[1],inactive
same,Potency,[2],11.5 µM (active)
same,Potency,[3],inactive
same,Potency,[18],inactive
same,Potency,[5],inactive
same,Potency,[12],inactive
same,Potency,[13],10.2 µM (active)
same,Potency,[16],inactive
same,Potency,[14],11.5 µM (active)

# — PubChem BioAssay (NCATS)
